Consider eight compounds from PubChem BioAssay (Tox21).

Results filed as inconclusive are left out. Calls of active or inactive are those of the source. Unless noted, the call rests on the fitted dose curve; in most records, active means well fitted curve in the direction sought with a large enough effect in the repeat runs; inconclusive means weak or mixed curves; inactive means no such curve, though single readings can be large; an effect the other way counts as inactive or inconclusive.

Assay [1] is described as follows: qHTS assay to identify small molecule agonists of the peroxisome proliferator-activated receptor delta (PPARd) signaling pathway - cell viability counter screen (AID 743211). Further: nearly all actives have a fitted effect of over 55% in size. In short, it runs like this:
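Viability of GeneBLAzer PPARd UAS-bla HEK293H cells was assessed after 17 h compound incubation at 37C, using CellTiter-Glo reagent added after the reporter read and luminescence recorded 30 min later.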

A short description of assay [2]: qHTS assay to identify small molecule agonists of the farnesoid-X-receptor (FXR) signaling pathway - cell viability counter screen (AID 743218). Further: nearly all actives have a fitted effect of over 45% in size. In short, it runs like this:
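Viability of FXR-bla HEK 293T cells is measured by ATP-based CellTiter-Glo luminescence following 16 h compound treatment at 37 C and a prior 2 h room-temperature beta-lactamase substrate step.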
On the technique in general: In qHTS, concentration-response curves come from the screen itself.

Assay [3] can be described thus: qHTS assay to identify small molecule antagonists of the farnesoid-X-receptor (FXR) signaling pathway - cell viability counter screen (AID 743221; active means well fitted cell-killing curve with a large enough effect in the repeat runs, not every such curve was filed as active; further: nearly all actives have a fitted effect of over 50% in size). The method, boiled down: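 Quantitative HTS of the Tox21 10K library run in parallel with the beta-lactamase reporter read. HEK 293T cells carrying a UAS-driven bla reporter got compound and 50 uM CDCA (final) for 16 h; ATP-based luminescence followed.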

In assay [4] the target is Vitamin D3 receptor (Homo sapiens) (UniProt P11473). The assay can be described thus: qHTS assay to identify small molecule agonists of the vitamin D receptor (VDR) signaling pathway (AID 743222; calls by dose curve). In short, it runs like this: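 Fluorescence from cleaved LiveBLAzer B/G FRET substrate served as readout. VDR-bla cells had been treated 16 h at 37C with test compounds in DMSO, following a 4 h settling period, and substrate was loaded for 2 h at RT.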

The target is the same in assay [5]. The assay can be described thus: qHTS assay to identify small molecule antagonists of the vitamin D receptor (VDR) signaling pathway (AID 743223; active means well fitted inhibition curve with a large enough effect in the signal ratio in the repeat runs, not every such curve was filed as active; the % refers to the signal ratio). In short, it runs like this:
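Fluorescence from LiveBLAzer B/G FRET substrate, read after 2 h at room temperature, reflects beta-lactamase reporter activity in VDR-bla cells treated 16 h at 37C with compounds and agonist 1alpha,25-dihydroxyvitamin D3 (3 nM final).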

Assay [6] is described as follows: qHTS assay to identify small molecule agonists of the vitamin D receptor (VDR) signaling pathway - cell viability counter screen (AID 743224). Further: series mostly up to about 63 µM; nearly all actives have a fitted effect of over 50% in size. The method, boiled down:
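Compounds were pin-transferred onto VDR-bla cells plated 4 h earlier; following 16 h incubation at 37C, cell viability was quantified by CellTiter-Glo luminescence after 30 min at room temperature.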

A short description of assay [7]: qHTS assay to identify small molecule antagonists of the vitamin D receptor (VDR) signaling pathway - cell viability counter screen (AID 743225). Further: nearly all actives have a fitted effect of over 50% in size. In short, it runs like this: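 Cells (VDR-UAS-bla HEK 293T) are plated, rested 4 h at 37C, dosed with compound and 3 nM final 1-alpha,25-dihydroxy vitamin D3, and incubated 16 h. Viability is taken from CellTiter-Glo luminescence in the reporter wells.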

The nature of assay [8]: qHTS assay to identify small molecule agonists of the NFkB signaling pathway (AID 1159509; active means well fitted curve in the direction sought with a large enough effect in the signal ratio in the repeat runs, not every such curve was filed as active; the % refers to the signal ratio; further: series mostly up to about 61 µM). In short, it runs like this:
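Agonist activity was read as beta-lactamase-driven FRET change (460 and 530 nm emission, 405 nm excitation) following 1.5 hr substrate loading at room temperature. Beforehand, ME-180 NFkB-bla reporter cells were treated with compounds for 5 hr at 37 C.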

Assay [9] can be described thus: qHTS assay to identify small molecule agonists of the NFkB signaling pathway - cell viability counter screen (AID 1159515; calls by dose curve; further: series mostly up to about 61 µM; nearly all actives have a fitted effect of over 55% in size). In short, it runs like this:
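Parallel cytotoxicity counter screen in ME-180 cells carrying an NFkB-response-element beta-lactamase reporter, 2,000 cells/well. Compound exposure lasted 5 hr at 37 C, 5% CO2. Cell viability was quantified by CellTiter-Glo luminescence.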

The nature of assay [10]: qHTS assay to identify small molecule agonists of the endoplasmic reticulum stress response signaling pathway (AID 1159516; active means well fitted activation curve with a large enough effect in the signal ratio in the repeat runs, not every such curve was filed as active; the % refers to the signal ratio). The method, boiled down:
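Using a HeLa line with an ESRE-driven beta-lactamase gene, agonist activity was measured by FRET substrate fluorescence (460 and 530 nm emission) after cells were treated with compounds for 5 hr at 37 C and 5% CO2.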

Assay [11] can be described thus: qHTS assay to identify small molecule antagonists of the retinoid-related orphan receptor gamma (ROR-gamma) signaling pathway - cell viability counter screen (AID 1159520). Further: nearly all actives have a fitted effect of over 50% in size. In short, it runs like this:
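Tet-on ROR gamma CHO cells were given compounds for 2 hr, then doxycycline hyclate at 1 uM final, and incubated 16 hr at 37 C. Viability was measured as ATP content by CellTiter-Glo luminescence.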

The target of assay [12] is Nuclear receptor ROR-gamma (Homo sapiens) (UniProt P51449). Nature of the assay: qHTS assay to identify small molecule antagonists of the retinoid-related orphan receptor gamma (ROR-gamma) signaling pathway (AID 1159521; further: nearly all actives have a fitted effect of over 50% in size; further: potency means the concentration at half of the fitted maximal effect). In short, it runs like this: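 RORγ antagonism is scored from reduced reporter luminescence in Tet-on CHO cells. Induction used 1 uM final doxycycline hyclate for 16 h at 37 C, following a 2 h compound exposure.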

A short description of assay [13]: qHTS assay to identify small molecule agonists of the AP-1 signaling pathway - cell viability counter screen (AID 1159525; calls by dose curve; further: nearly all actives have a fitted effect of over 55% in size). The method, boiled down:
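Same-well cytotoxicity counter screen of the Tox21 10K library in ME-180 cells. The readout is ATP-dependent luminescence after 5 h compound treatment. Data are normalised to DMSO and tetra n-octyl ammonium bromide controls.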

Assay [14] in a line: qHTS assay to identify small molecule agonists of the AP-1 signaling pathway (AID 1159526; calls by dose curve).
Assay [15] is described as follows: qHTS assay to identify small molecule antagonists of the peroxisome proliferator-activated receptor delta (PPARd) signaling pathway - cell viability counter screen (AID 743213). Further: nearly all actives have a fitted effect of over 50% in size. The method, boiled down:
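Agonist-stimulated (L165041, 300 nM final) HEK293H PPARd UAS-bla cells are exposed to compounds for 17 h at 37 C, and ATP-based luminescence (CellTiter-Glo) from the same wells reports cytotoxicity.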

Assay [16] deals with Peroxisome proliferator-activated receptor delta (Homo sapiens) (UniProt Q03181). Nature of the assay: qHTS assay to identify small molecule agonists of the peroxisome proliferator-activated receptor delta (PPARd) signaling pathway (AID 743212; calls by dose curve). In short, it runs like this: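 Tox21 library screened in GeneBLAzer PPARd UAS-bla HEK293H cells. After compound treatment at 37 C, a FRET-based beta-lactamase substrate was applied for 2 h and fluorescence recorded.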

Assay [17] shares this target. Nature of the assay: qHTS assay to identify small molecule antagonists of the peroxisome proliferator-activated receptor delta (PPARd) signaling pathway (AID 743215; active means well fitted inhibition curve with a large enough effect in the signal ratio in the repeat runs, not every such curve was filed as active; the % refers to the signal ratio; further: series mostly up to about 62 µM). In short, it runs like this: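 Plated HEK293H PPARd-bla cells rested 5 h at 37 C and 5% CO2. Compound, then agonist L165041 at 300 nM final, was added; 17 h at 37 C followed. Substrate loading, 2 h room temperature, fluorescence measured.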

The nature of assay [18]: qHTS assay to identify small molecule agonists of the endoplasmic reticulum stress response signaling pathway - cell viability counter screen (AID 1159517; calls by dose curve). In short, it runs like this:
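In parallel with the ESRE reporter read, cytotoxicity was scored by CellTiter-Glo luminescence (30 min, room temperature) on HeLa ESRE-bla cells dosed for 5 hr.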

Assay [19] addresses Bile acid receptor (Homo sapiens) (UniProt Q96RI1). Nature of the assay: qHTS assay to identify small molecule antagonists of the farnesoid-X-receptor (FXR) signaling pathway (AID 743217; active means well fitted inhibition curve with a large enough effect in the signal ratio in the repeat runs, not every such curve was filed as active; the % refers to the signal ratio). In short, it runs like this:
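Screen of the Tox21 10K library in quantitative HTS format using FXR-UAS-bla HEK 293T reporter cells. Agonist chenodeoxycholic acid, 50 uM final, added with compounds; 16 h incubation at 37 °C; beta-lactamase FRET fluorescence measured.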

For assay [20] the target is unchanged. Nature of the assay: qHTS assay to identify small molecule agonists of the farnesoid-X-receptor (FXR) signaling pathway (AID 743220; active means well fitted activation curve with a large enough effect in the signal ratio in the repeat runs, not every such curve was filed as active; the % refers to the signal ratio). The method, boiled down:
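FXR-UAS-bla HEK 293T cells carrying a UAS-driven beta-lactamase reporter were plated for 5 h at 37C/5% CO2, then exposed to DMSO-dissolved Tox21 10K compounds for 16 h at 37C. A LiveBLAzer B/G FRET substrate was loaded for 2 h at room temperature before fluorescence reading.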

Chain of Bile acid receptor (Homo sapiens) (Q96RI1 whole entry, looked up): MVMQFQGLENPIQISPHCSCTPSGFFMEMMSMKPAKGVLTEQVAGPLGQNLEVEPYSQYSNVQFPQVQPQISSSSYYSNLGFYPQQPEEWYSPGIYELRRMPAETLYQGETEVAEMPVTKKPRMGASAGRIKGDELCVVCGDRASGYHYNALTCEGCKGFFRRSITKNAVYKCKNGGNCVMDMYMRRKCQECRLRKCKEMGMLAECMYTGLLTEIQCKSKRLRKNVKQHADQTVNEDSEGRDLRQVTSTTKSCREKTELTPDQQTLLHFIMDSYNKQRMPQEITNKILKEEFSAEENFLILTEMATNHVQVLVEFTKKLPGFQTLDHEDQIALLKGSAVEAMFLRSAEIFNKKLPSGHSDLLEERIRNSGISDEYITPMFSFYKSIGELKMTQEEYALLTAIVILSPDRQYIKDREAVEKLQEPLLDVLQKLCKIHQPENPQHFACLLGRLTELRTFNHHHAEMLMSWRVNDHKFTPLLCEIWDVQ
Chain of Peroxisome proliferator-activated receptor delta (Homo sapiens) (Q03181 whole entry, looked up): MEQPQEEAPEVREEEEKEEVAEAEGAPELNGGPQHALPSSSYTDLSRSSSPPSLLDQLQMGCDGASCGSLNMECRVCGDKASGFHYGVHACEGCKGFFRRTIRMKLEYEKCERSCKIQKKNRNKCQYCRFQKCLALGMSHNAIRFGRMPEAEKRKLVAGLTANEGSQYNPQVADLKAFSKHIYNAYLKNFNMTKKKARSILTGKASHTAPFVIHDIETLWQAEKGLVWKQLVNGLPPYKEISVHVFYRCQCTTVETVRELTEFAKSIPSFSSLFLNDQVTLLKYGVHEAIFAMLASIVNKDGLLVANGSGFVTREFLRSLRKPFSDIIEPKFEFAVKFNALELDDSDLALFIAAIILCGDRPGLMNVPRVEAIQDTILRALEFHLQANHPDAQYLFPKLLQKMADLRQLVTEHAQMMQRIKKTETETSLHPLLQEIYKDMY
Chain of Vitamin D3 receptor (Homo sapiens) (P11473 whole entry, looked up): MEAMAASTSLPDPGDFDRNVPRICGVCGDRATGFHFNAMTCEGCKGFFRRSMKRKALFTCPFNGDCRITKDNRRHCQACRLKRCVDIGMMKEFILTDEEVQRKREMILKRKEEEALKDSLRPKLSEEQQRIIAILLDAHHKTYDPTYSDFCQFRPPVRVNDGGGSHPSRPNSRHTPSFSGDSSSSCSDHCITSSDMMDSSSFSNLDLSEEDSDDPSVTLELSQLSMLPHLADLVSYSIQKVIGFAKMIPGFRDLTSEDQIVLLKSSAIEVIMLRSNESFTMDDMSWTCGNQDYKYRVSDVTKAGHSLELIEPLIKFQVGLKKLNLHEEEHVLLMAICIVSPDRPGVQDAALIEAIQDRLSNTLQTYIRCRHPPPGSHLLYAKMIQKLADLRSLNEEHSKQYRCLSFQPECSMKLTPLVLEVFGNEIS

`CCN1CCCC1CNC(=O)c1cc(S(N)(=O)=O)ccc1OC` (centres undefined): the Potency entry in [1], in assay [3], in assay [11] and in assay [14] was “inactive” each time. Moreover, the result in assay [2], in [4], in assay [5], in assay [6], in assay [7] and in assay [8] was inactive. Besides, the compound was called inactive in assay [9], in assay [10] and in assay [13]. The Potency in assay [12] is 54.5 µM (active).

Consider `O=C(O)Cc1cc(I)c(Oc2cc(I)c(O)c(I)c2)c(I)c1`, for which the Potency entry in assay [1], in assay [15], in assay [11], in assay [12] and in assay [14] was “inactive” throughout. Further, the compound was classed as inactive in assay [6], in [7], in assay [8], in assay [9], in [10] and in assay [13].

`CCCCCCC(=O)OCC`: the Potency entry in assay [1], in assay [15], in [11], in assay [12] and in [14] was “inactive” throughout. Moreover, the compound was called inactive in assay [16], in [17], in assay [2], in assay [4], in [5] and in assay [6]. For the same compound, the compound was called inactive in assay [7], in assay [8], in [10], in assay [18] and in assay [13].

Regarding `OC/C=C/c1ccccc1`, the Potency result in assay [1], in [15], in assay [3] and in [14] was “inactive” each time. Besides, the call in assay [16], in [2], in [4], in assay [5], in [6] and in assay [7] was inactive. Further, the result in assay [8], in assay [9], in assay [10], in assay [18] and in assay [13] was inactive.

Consider `OCc1ccccn1`, for which the compound was classed as inactive in assay [16], in assay [17], in assay [2], in [7], in assay [8] and in [9]. The compound was called inactive in assay [10] and in assay [13]. Moreover, the Potency result in [15], in assay [3], in assay [11], in assay [12] and in assay [14] was “inactive” each time.

On to `NC(=O)CCCCC1CCSS1` (centres undefined), for which the Potency entry in assay [1], in assay [15], in assay [11], in assay [12] and in assay [14] was “inactive” throughout. Besides, the outcome in assay [16], in assay [17], in assay [19], in [20], in [4] and in assay [5] was inactive. In addition, the compound was classed as inactive in [6], in assay [7], in [8], in assay [9], in assay [10] and in assay [13].

For `CCOC(=O)[C@H](CCc1ccccc1)N[C@@H](C)C(=O)N1CCC[C@H]1C(=O)O`, the call in assay [16], in [17], in assay [2], in assay [4], in [6] and in assay [7] was inactive. Also, the compound was classed as inactive in [8], in [9], in assay [10] and in assay [13]. Moreover, the Potency entry in assay [3], in assay [11], in [12] and in assay [14] was “inactive” in each case.

Consider `CO[Si](CCCNCCC[Si](OC)(OC)OC)(OC)OC`, for which the Potency result in assay [1], in assay [15], in [3], in [11], in [12] and in assay [14] was “inactive” each time. Moreover, the call in [2], in assay [20], in assay [5], in [6], in assay [7] and in assay [8] was inactive. The compound was classed as inactive in [9] and in assay [10].
